We go through eight molecules from PubChem BioAssay (NCI).

The structures appear in SMILES notation. This is part of a sample that, as a whole, favours compounds with a hit. Of some 79,000 tested, about 15% had one in any assay. Values without a mark were called inactive. Activity calls are given as the source filed them. Rule as the data show it: active = growth inhibition above about 70%; inactive = the rest.

The nature of assay [1]: NCI Yeast Anticancer Drug Screen. Data for the rad50 strain (AID 155).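 Also: 0% = growth of vehicle-only cultures of the same strain.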 Particulars: S. cerevisiae rad50 strain growth inhibition, stronger effect = higher value. The gist of the method: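 Compounds were tested on a yeast strain with an engineered DNA damage repair alteration; the reported value is growth inhibition normalised to vehicle treatment.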
Assay [2] is described as follows: NCI Yeast Anticancer Drug Screen. Data for the mec2-1 strain (AID 157). The following applies: S. cerevisiae mec2-1 strain, stronger effect = higher value. The gist of the method:
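Compounds were applied to mec2-1 yeast cells. Their growth was then compared with that of vehicle-treated cultures to give growth inhibition.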

A short description of assay [3]: NCI Yeast Anticancer Drug Screen. Data for the sgs1 mgt1 strain (AID 161).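 Also: 0% = growth of cultures given vehicle only.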 The following applies: S. cerevisiae sgs1 mgt1 strain, stronger effect = higher value. Put shortly: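 Compounds are added to genetically altered yeast, and growth is compared with cultures given vehicle alone to give percent inhibition.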
Assay [4] can be described thus: NCI Yeast Anticancer Drug Screen. Data for the bub3 strain (AID 167). Particulars: S. cerevisiae bub3 mutant strain, stronger effect = higher value. Put shortly: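 Growth of a checkpoint-deficient yeast mutant is measured after compound exposure. Values represent inhibition relative to vehicle.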
Assay [5] in a line: NCI Yeast Anticancer Drug Screen. Data for the mlh1 rad18 strain (AID 175). The following applies: S. cerevisiae mlh1 rad18 strain growth inhibition, stronger effect = higher value. The gist of the method:
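A repair-deficient yeast strain is exposed to test compound, and growth is scored relative to vehicle-treated controls.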

Assay [6] is described as follows: NCI Yeast Anticancer Drug Screen. Data for the cln2 rad14 strain (AID 165).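 Also: 0% = growth equal to vehicle treated cultures.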 The following applies: S. cerevisiae cln2 rad14 strain, stronger effect = higher value. The gist of the method: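 Strain: cln2 rad14 yeast, altered in cell cycle control and DNA damage repair. Read-out: growth inhibition vs vehicle.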
Where [7] appears, read: at 5.0 µM (retest, dose inferred, filed as 0.5).
Setting [8] is: at 50.0 µM (retest, dose inferred, filed as 5.0).

As to `COc1ccc2nc3cc(Cl)ccc3c(NCCCNCc3cc(OC)c(OC)c(OC)c3)c2c1`, the growth inhibition was 18% in assay [1] (setting [7]); 92% (active) in assay [1] (setting [8]); 98.2% (active) in assay [1] (at 50.0 µM); -3% in assay [2] (setting [7]); 62% in assay [2] (setting [8]); 98.3% (active) in assay [2] (at 50.0 µM). For the same molecule, the growth inhibition in assay [3] (setting [7]) is 6%; in assay [3] (setting [8]) it was 87% (active); in assay [3] (at 50.0 µM), 98.3% (active); in assay [4] (setting [7]), 22%; in assay [4] (setting [8]), 82% (active); in assay [4] (at 50.0 µM), 98.8% (active). In addition, the growth inhibition in assay [5] (setting [7]) is 3%; in assay [5] (setting [8]), 92% (active); in assay [5] (at 50.0 µM), 98% (active).
Turning to `Cc1cccc2c1Oc1cc(Cl)ccc1C2NC(=O)CCN1CCCCC1` (stereo not given), the growth inhibition in assay [1] (setting [7]) was -22%; in assay [1] (setting [8]), 24%; in assay [1] (at 50.0 µM), 85.2% (active); in assay [2] (setting [7]), -12%; in assay [2] (setting [8]) it was 3%; in assay [2] (at 50.0 µM), 25.9%. Moreover, the growth inhibition was -6% in assay [3] (setting [7]); 21% in assay [3] (setting [8]); 86.3% (active) in assay [3] (at 50.0 µM); 27% in assay [6] (setting [7]); 26% in assay [6] (setting [8]); 65.7% in assay [6] (at 50.0 µM). The growth inhibition was 14% in assay [5] (setting [7]), 57% in assay [5] (setting [8]) and 69.1% in assay [5] (at 50.0 µM).
`Clc1c(C(Cl)(Cl)Cl)nsc1N1CCCCC1`: the growth inhibition is 17% in assay [1] (setting [7]); 58% in assay [1] (setting [8]); 50.6% in assay [1] (at 50.0 µM); -3% in assay [3] (setting [7]); 39% in assay [3] (setting [8]); 33.1% in assay [3] (at 50.0 µM). The growth inhibition in assay [6] (setting [7]) was 17%; in assay [6] (setting [8]), 10%; in assay [6] (at 50.0 µM), 28%; in assay [4] (setting [7]) it was 1%; in assay [4] (setting [8]), 18%; in assay [4] (at 50.0 µM), 51.4%. Also, the values for the growth inhibition in assay [5] (setting [7]), in assay [5] (setting [8]) and in assay [5] (at 50.0 µM) were 18%, 84% (active) and 46.7%, respectively.
`Fc1ccc(NC(=S)SCc2ccc3c(c2)OCO3)cc1`: the growth inhibition in assay [1] (setting [7]) was 3%; in assay [1] (setting [8]), 98% (active); in assay [1] (at 50.0 µM), 99% (active); in assay [2] (setting [7]), 1%; in assay [2] (setting [8]), 99% (active); in assay [2] (at 50.0 µM), 98.5% (active). Also, the growth inhibition was 3% in assay [3] (setting [7]); 99% (active) in assay [3] (setting [8]); 99.5% (active) in assay [3] (at 50.0 µM); -8% in assay [4] (setting [7]); 97% (active) in assay [4] (setting [8]); 98.9% (active) in assay [4] (at 50.0 µM). The growth inhibition in assay [5] (setting [7]) is -4%; in assay [5] (setting [8]), 95% (active); in assay [5] (at 50.0 µM), 99.3% (active).
On to `O=C(C(c1ccccc1)c1ccccc1)C(c1ccccc1)c1ccccc1`, for which the growth inhibition in assay [1] (setting [7]) is 0%; in assay [1] (setting [8]), -12%; in assay [1] (at 50.0 µM) it was 25%; in assay [2] (setting [7]) it was -6%; in assay [2] (setting [8]), -13%; in assay [2] (at 50.0 µM) it was 0.85%. Also, the growth inhibition in assay [6] (setting [7]) is 2%; in assay [6] (setting [8]) it was -30%; in assay [6] (at 50.0 µM), 43.9%; in assay [4] (setting [7]), 0%; in assay [4] (setting [8]) it was 28%; in assay [4] (at 50.0 µM) it was -6.25%. The growth inhibition in assay [5] (setting [7]) was 0%; in assay [5] (setting [8]), -4%; in assay [5] (at 50.0 µM), 1.55%.
Consider `OCc1ccccc1C(c1ccccc1)c1ccccc1`, for which the growth inhibition in assay [1] (setting [7]) was 0%; in assay [1] (setting [8]) it was 98% (active); in assay [1] (at 50.0 µM) it was 3.45%; in assay [2] (setting [7]) it was 9%; in assay [2] (setting [8]), 99% (active); in assay [2] (at 50.0 µM) it was 64.7%. Besides, the growth inhibition in assay [3] (setting [7]) is -1%; in assay [3] (setting [8]), 70% (active); in assay [3] (at 50.0 µM), 73% (active); in assay [6] (setting [7]), 8%; in assay [6] (setting [8]) it was 98% (active); in assay [6] (at 50.0 µM), 5.85%. Also, the results for the growth inhibition in assay [5] (setting [7]), in assay [5] (setting [8]) and in assay [5] (at 50.0 µM) were 6%, 94% (active) and 84.1% (active), respectively.
Take `CC[N](CC)[Ge]([CH2]C)[CH2]C.C[CH2][Ge]([CH2]C)[CH2]C`: the growth inhibition in assay [1] (setting [7]) is 40%; in assay [1] (setting [8]), 99% (active); in assay [1] (at 50.0 µM), 87% (active); in assay [3] (setting [7]), 32%; in assay [3] (setting [8]), 99% (active); in assay [3] (at 50.0 µM), 90% (active). In addition, the growth inhibition in assay [6] (setting [7]) is 54%; in assay [6] (setting [8]) it was 98% (active); in assay [6] (at 50.0 µM) it was 92.5% (active); in assay [4] (setting [7]), 24%; in assay [4] (setting [8]), 99% (active); in assay [4] (at 50.0 µM), 90% (active). Besides, the growth inhibition in assay [5] (setting [7]) is 37%; in assay [5] (setting [8]), 99% (active); in assay [5] (at 50.0 µM), 92.3% (active).
With `CCOc1ccc(N/N=C(\CCC(=O)O)C(=O)O)cc1`, the growth inhibition is -6% in assay [1] (setting [7]); 92% (active) in assay [1] (setting [8]); 96% (active) in assay [1] (at 50.0 µM); -9% in assay [2] (setting [7]); 77% (active) in assay [2] (setting [8]); 81% (active) in assay [2] (at 50.0 µM). Also, the growth inhibition is -3% in assay [3] (setting [7]); 84% (active) in assay [3] (setting [8]); 50.2% in assay [3] (at 50.0 µM); -15% in assay [4] (setting [7]); -45% in assay [4] (setting [8]); 86.7% (active) in assay [4] (at 50.0 µM). Moreover, the growth inhibition in assay [5] (setting [7]) was -5%; in assay [5] (setting [8]) it was 96% (active); in assay [5] (at 50.0 µM), 95.2% (active).
